Assay results from publication PMC11574364.

How the values were obtained:
Assay in all cases: protein domain microarray probed with biotinylated miRNA; Domain array: 20 mM Tris-HCl pH 7.4, 200 mM KCl, 0.2 mM EDTA, 0.05% NP40, 2 ug/ul heparin, overnight 4 C. ORF array: PBS pH 7.0 with RNase inhibitor, 100 ng RNA; high values mean tight binding
Settings in all cases: ssRNA
PPRC1 = target: T1, PPRC1 (Homo sapiens, UniProt Q5VV67)
T1 sequence: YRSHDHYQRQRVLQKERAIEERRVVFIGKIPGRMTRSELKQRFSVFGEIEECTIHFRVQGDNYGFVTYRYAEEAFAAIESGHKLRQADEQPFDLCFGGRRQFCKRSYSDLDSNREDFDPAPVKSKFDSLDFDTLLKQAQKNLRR

RBM26(1) = target: T2, RBM26(1) (Homo sapiens, UniProt Q5T8P6)
T2 sequence: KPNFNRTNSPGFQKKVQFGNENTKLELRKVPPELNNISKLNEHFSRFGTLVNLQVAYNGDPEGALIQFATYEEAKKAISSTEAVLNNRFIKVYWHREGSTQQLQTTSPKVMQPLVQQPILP

TIA1 = target: T3, TIA1 (Homo sapiens, UniProt P31483)
T3 sequence: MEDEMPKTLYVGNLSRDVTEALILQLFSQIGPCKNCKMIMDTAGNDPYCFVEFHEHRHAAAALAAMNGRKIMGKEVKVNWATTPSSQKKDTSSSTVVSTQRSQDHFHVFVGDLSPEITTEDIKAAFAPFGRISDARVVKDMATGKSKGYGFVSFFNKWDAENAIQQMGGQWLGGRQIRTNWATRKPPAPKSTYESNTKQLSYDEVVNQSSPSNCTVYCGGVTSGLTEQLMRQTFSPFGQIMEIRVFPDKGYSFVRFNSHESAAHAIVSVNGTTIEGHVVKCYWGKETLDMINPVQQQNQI

SETD1B = target: T4, SETD1B (Homo sapiens, UniProt Q9UPS6)
T4 sequence: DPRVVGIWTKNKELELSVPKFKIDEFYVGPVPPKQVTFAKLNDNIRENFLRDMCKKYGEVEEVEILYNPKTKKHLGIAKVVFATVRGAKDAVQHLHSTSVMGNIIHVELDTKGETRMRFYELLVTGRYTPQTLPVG

ADAR(2) = target: T5, ADAR(2) (Homo sapiens, UniProt P55265)
T5 sequence: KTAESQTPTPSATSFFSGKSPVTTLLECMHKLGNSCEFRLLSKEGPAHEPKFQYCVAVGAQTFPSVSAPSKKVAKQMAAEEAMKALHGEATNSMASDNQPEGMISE

RBM33 = target: T6, RBM33 (Homo sapiens, UniProt Q96EV2)
T6 sequence: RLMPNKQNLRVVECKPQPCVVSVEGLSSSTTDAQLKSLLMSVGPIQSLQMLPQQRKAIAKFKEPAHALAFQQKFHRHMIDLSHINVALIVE

ZNF638 = target: T7, ZNF638 (Homo sapiens, UniProt Q14966)
T7 sequence: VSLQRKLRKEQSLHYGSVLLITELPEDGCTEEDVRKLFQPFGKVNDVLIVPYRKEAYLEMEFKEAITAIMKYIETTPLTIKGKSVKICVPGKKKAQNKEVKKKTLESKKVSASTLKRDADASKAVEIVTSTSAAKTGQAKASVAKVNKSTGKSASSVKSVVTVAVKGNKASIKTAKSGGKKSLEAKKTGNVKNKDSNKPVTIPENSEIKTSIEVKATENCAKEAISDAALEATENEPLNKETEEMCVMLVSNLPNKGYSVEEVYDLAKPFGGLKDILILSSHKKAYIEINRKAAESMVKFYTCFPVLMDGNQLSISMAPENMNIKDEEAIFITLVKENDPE

PKR(1-2) = PKR(1-2) (Homo sapiens, UniProt P19525)
Sequence of PKR(1-2) (P19525 1-186): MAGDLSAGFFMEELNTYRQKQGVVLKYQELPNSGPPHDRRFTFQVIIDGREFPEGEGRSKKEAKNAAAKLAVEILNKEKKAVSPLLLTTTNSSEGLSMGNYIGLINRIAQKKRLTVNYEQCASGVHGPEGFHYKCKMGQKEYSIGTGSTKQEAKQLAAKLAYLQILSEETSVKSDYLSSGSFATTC

ADAR(3) = target: T8, ADAR(3) (Homo sapiens, UniProt P55265)
T8 sequence: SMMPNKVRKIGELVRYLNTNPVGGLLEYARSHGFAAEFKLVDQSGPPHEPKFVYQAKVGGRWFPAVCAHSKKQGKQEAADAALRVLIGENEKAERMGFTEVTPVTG

DDX9(1)/DHX9 = DDX9(1)/DHX9 (Homo sapiens, UniProt Q08211)
Sequence of DDX9(1)/DHX9 (Q08211 1-89): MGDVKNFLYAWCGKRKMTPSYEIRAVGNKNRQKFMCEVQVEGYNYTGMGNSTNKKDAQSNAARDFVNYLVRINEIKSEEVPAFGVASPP

Sequence: UGAGGUAGUAGGUUGUAUAGUU
- binding signal (PPRC1): 24.9 ± 1.13 fluorescence intensity
- binding signal (RBM26(1)): 395 ± 44.7 fluorescence intensity
- binding signal (TIA1): 584.8 ± 5.47 fluorescence intensity
- binding signal (SETD1B): 21.4 ± 1.84 fluorescence intensity
- binding signal (ADAR(2)): 21.92 ± 0.0141 fluorescence intensity
- binding signal (RBM33): 24.2 ± 0.735 fluorescence intensity

Sequence: UGAGGUAGUAGGUUGUGUGGUU
- binding signal (PPRC1): 155 ± 53.3 fluorescence intensity
- binding signal (RBM26(1)): 1560 ± 215 fluorescence intensity
- binding signal (ZNF638): 57.9 ± 2.93 fluorescence intensity
- binding signal (PKR(1-2)): 53.5 ± 3.56 fluorescence intensity
- binding signal (TIA1): 871 ± 40.8 fluorescence intensity
- binding signal (ADAR(3)): 31.8 ± 4.56 fluorescence intensity
- binding signal (DDX9(1)/DHX9): 68.5 ± 11.3 fluorescence intensity
- binding signal (SETD1B): 24.2 ± 1.14 fluorescence intensity
- binding signal (ADAR(2)): 22.6 ± 1.85 fluorescence intensity
- binding signal (RBM33): 32.8 ± 1.94 fluorescence intensity

Sequence: AGAGGUAGUAGGUUGCAUAGUU
- binding signal (PPRC1): 97 ± 3.22 fluorescence intensity
- binding signal (RBM26(1)): 1530 ± 59.8 fluorescence intensity
- binding signal (ZNF638): 29.21 ± 0.262 fluorescence intensity
- binding signal (PKR(1-2)): 24.8 ± 1.68 fluorescence intensity
- binding signal (TIA1): 1240 ± 50.7 fluorescence intensity
- binding signal (ADAR(3)): 24.2 ± 0.771 fluorescence intensity
- binding signal (DDX9(1)/DHX9): 29.6 ± 4.33 fluorescence intensity
- binding signal (SETD1B): 20.2 ± 1.15 fluorescence intensity
- binding signal (ADAR(2)): 23.9 ± 0.346 fluorescence intensity
- binding signal (RBM33): 28.3 ± 2.28 fluorescence intensity

Sequence: UAGCUUAUCAGACUGAUGUUGA
- binding signal (RBM26(1)): 31 ± 1.68 fluorescence intensity
- binding signal (TIA1): 631 ± 33.9 fluorescence intensity
- binding signal (ADAR(2)): 23.2 ± 3.02 fluorescence intensity

Sequence: CAGUGCAAUGAUGAAAGGGCAU
- binding signal (PPRC1): 43 ± 4.72 fluorescence intensity
- binding signal (RBM26(1)): 478 ± 6.75 fluorescence intensity
- binding signal (ZNF638): 33.6 ± 1.92 fluorescence intensity
- binding signal (TIA1): 537.8 ± 3.27 fluorescence intensity
- binding signal (ADAR(2)): 22 ± 1.29 fluorescence intensity
- binding signal (RBM33): 26.1 ± 1.95 fluorescence intensity

Sequence: UGAGGUAGUAGGUUGUAUGGUU
- binding signal (PPRC1): 134 ± 3.36 fluorescence intensity
- binding signal (RBM26(1)): 1460 ± 57.5 fluorescence intensity
- binding signal (ZNF638): 38.3 ± 1.35 fluorescence intensity
- binding signal (PKR(1-2)): 28.7 ± 2.65 fluorescence intensity
- binding signal (TIA1): 1030 ± 40.8 fluorescence intensity
- binding signal (ADAR(3)): 30.3 ± 3.34 fluorescence intensity
- binding signal (DDX9(1)/DHX9): 49.7 ± 9.25 fluorescence intensity
- binding signal (SETD1B): 22.4 ± 0.396 fluorescence intensity
- binding signal (ADAR(2)): 22.7 ± 0.559 fluorescence intensity
- binding signal (RBM33): 40.1 ± 0.601 fluorescence intensity
